The values that follow come from the supplement of paper PMC6555819.

Common to all, as to test: PBM binding z-score (relative to random genomic background probes); higher = stronger binding; sequences stand for … in GC…GCGATTGACAGCGTAGAATGAAGG
For test [1], the system named is FXR:RXRa (NR concentration 270 nM, RXRa partner concentration 90 nM). The gist of the method:
(§1)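 Antibodies against each partner of ligand-free nuclear receptor dimers (one per run) detected binding on custom Agilent 4×180K protein-binding microarrays after 1 h incubation. The double-stranded probes had 34-nt variable regions carrying direct-repeat seeds, single-nucleotide variants, half-site ablations and random human genomic background sequences. Binding z-scores, from regression-normalized fluorescence, use the random background probes as reference.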

For test [2], the system named is LXRa:RXRa (NR concentration 270 nM, RXRa partner concentration 90 nM). The gist of the method:
as §1

In test [3] the test system is LXRa homodimer (NR concentration 270 nM). Put shortly: as §1
The subject of test [4] is LXRb:RXRa (NR concentration 270 nM, RXRa partner concentration 90 nM). The gist of the method:
as §1

The test system of test [5] is LXRb homodimer (NR concentration 270 nM). The gist of the method:
as §1

Test [6] deals with PPARa:RXRa (NR concentration 270 nM, RXRa partner concentration 90 nM). Put shortly:
as §1

Test [7] deals with PPARg:RXRa (NR concentration 180 nM, RXRa partner concentration 90 nM). The gist of the method: as §1
The subject of test [8] is PPARg:RXRa 270nM:90nM, anti-RXR (NR concentration 270 nM, RXRa partner concentration 90 nM). Put shortly: as §1
The test system of test [9] is PPARg:RXRa 30nM:10nM, anti-RXR (NR concentration 30 nM, RXRa partner concentration 10 nM). Put shortly:
as §1

Test [10] has as its system PPARg:RXRa 90nM:30nM, anti-RXR (NR concentration 90 nM, RXRa partner concentration 30 nM). Put shortly:
as §1

Test [11] concerns PPARg:RXRa DBDmut IVT, anti-RXR (DBD mutation: RXRa K156A/R161A, NR concentration 270 nM, RXRa partner concentration 90 nM). The gist of the method:
as §1

In test [12] the test system is PPARg:RXRa IVT, anti-PPARg (NR concentration 270 nM, RXRa partner concentration 90 nM). Put shortly:
as §1

Test [13] has as its system PPARg DBDmut:RXRa IVT, anti-PPARg (DBD mutation: PPARg1 K132A/R137A, NR concentration 270 nM, RXRa partner concentration 90 nM). The gist of the method: as §1
In test [14] the test system is PPARg DBDmut IVT, anti-PPARg (DBD mutation: PPARg1 K132A/R137A, NR concentration 270 nM). The gist of the method:
as §1

For test [15], the system named is PPARg homodimer (NR concentration 180 nM). The gist of the method: as §1
The test system of test [16] is PXR:RXRa (NR concentration 270 nM, RXRa partner concentration 90 nM). The gist of the method:
as §1

For test [17], the system named is PXR homodimer (NR concentration 270 nM). Put shortly: as §1
Test [18] has as its system RARa:RXR (NR concentration 270 nM, RXRa partner concentration 90 nM). The gist of the method: as §1
Test [19] concerns RARa homodimer (NR concentration 270 nM). The gist of the method: as §1
Test [20] has as its system RARb:RXRa (NR concentration 270 nM, RXRa partner concentration 90 nM). Put shortly: as §1

Turning to TCATATAGGTAAACAGGTGAAAGTCCGTAAGTTA, the PBM binding z-score in test [1] is 0.771; in test [2], 1.07; in test [3], 0.337; in [4] it was 0.884; in test [5], 0.0234; in [6] it was 2.39. For the same sequence, the PBM binding z-score in test [7] is 2.99; in [8] it was 3.77; in test [9] it was 4.16; in test [10], 3.87; in test [11], 4.87; in [12] it was 4.6. Also, the PBM binding z-score in test [13] was found to be 1.08; in [14] it was 0.871; in [15] it was 1.31; in test [16], 0.894; in test [17], 0.216; in test [18] it was 1.3. The PBM binding z-score in test [19] is 1.12; in [20], 0.78.

As for GCAGACAGGTGAAACGCAGGTAAATCAGGGTGGC, the PBM binding z-score in test [1] is -0.326; in [2] it was -0.128; in test [3] it was -0.519; in [4], -0.258; in [5], -0.862; in [6], 0.983. The PBM binding z-score is 0.513 in test [7]; -0.213 in test [8]; -0.632 in [9]; -0.346 in test [10]; 0.287 in [11]; 0.429 in test [12]. The PBM binding z-score in [13] was -0.773; in test [14], -1.02; in test [15], -0.379; in test [16], -0.152; in test [17] it was -0.443; in [18], 0.514. The PBM binding z-score is -0.404 in test [19] and 0.472 in [20].

Regarding CGAACTAGGTCAAGGACAGTGATTCTCCGCACGC, the PBM binding z-score is 3.46 in test [1]; 2.21 in test [2]; 0.289 in [3]; 1.56 in test [4]; -0.542 in test [5]; 4.8 in [6]. Also, the PBM binding z-score is 7.19 in test [7]; 6.34 in [8]; 3.52 in test [9]; 5.66 in test [10]; 8.31 in [11]; 8.3 in test [12]. For the same sequence, the PBM binding z-score in [13] is 2.89; in test [14], 2.07; in test [15], 1.69; in [16], 1.37; in [17], -0.0135; in test [18], 2.28. Further, the PBM binding z-score in test [19] turned out to be 0.11; in test [20] it was 4.21.

Regarding TGAATGAGGTTATAGATCAGGGAACGTGGCGTCG, the PBM binding z-score in [1] was 1.56; in test [2], 1.48; in test [3], -0.163; in test [4] it was 0.762; in test [5], 0.262; in test [6], 2.84. The PBM binding z-score worked out at 2.57 in test [7]; 3.62 in [8]; 2.18 in test [9]; 3.73 in [10]; 1.18 in test [11]; 1.89 in [12]. Moreover, the PBM binding z-score in test [13] was found to be 1.37; in test [14], 0.361; in test [15] it was 1.11; in test [16] it was 0.894; in [17], 0.211; in test [18], 1.58. Also, the values for the PBM binding z-score in [19] and in [20] were 0.661 and 1.34, respectively.

Take GCGACTGGGGCATCAGCAGGTTACCATAACTTAA: the PBM binding z-score in test [1] was 0.0865; in test [2] it was 0.156; in test [3] it was 0.0275; in [4], 0.704; in test [5], -0.886; in test [6], 1.33. Also, the PBM binding z-score is 1.21 in test [7]; 1.03 in test [8]; 0.757 in test [9]; 0.397 in test [10]; 3.62 in [11]; 3.27 in test [12]. Further, the PBM binding z-score is 0.296 in test [13]; -0.965 in test [14]; 0.771 in [15]; -0.0761 in [16]; -0.654 in test [17]; 0.57 in [18]. In addition, the PBM binding z-score in test [19] is -0.145; in test [20], 0.697.

In the case of CCGAGTAGGTTCTGGGGCATTCAGGCAACGGTGA, the PBM binding z-score was -0.196 in [1]; -0.351 in [2]; -0.153 in [3]; -0.391 in test [4]; -0.906 in test [5]; 0.158 in test [6]. Also, the PBM binding z-score was -0.108 in test [7]; 0.645 in test [8]; -0.76 in test [9]; 0.156 in [10]; 1.08 in test [11]; 1.69 in [12]. The PBM binding z-score is -1.23 in [13]; -1.34 in [14]; 0.223 in [15]; -0.868 in test [16]; -0.237 in test [17]; -0.69 in [18]. In addition, the PBM binding z-score in test [19] was -0.226; in test [20], 0.00361.

GCTAGCAGGCCGTTTGGGTCACTCAATGACGGGC: the PBM binding z-score was 0.0511 in [1]; -0.392 in [2]; -0.828 in test [3]; -0.0413 in test [4]; -1.11 in [5]; 0.602 in [6]. The PBM binding z-score in [7] was -0.107; in test [8], -0.514; in test [9] it was -0.56; in [10] it was -0.437; in [11], -0.553; in test [12] it was -0.27. In addition, the PBM binding z-score is -1.62 in [13]; -1.46 in test [14]; -0.598 in test [15]; 0.292 in test [16]; -0.556 in test [17]; 0.575 in test [18]. The PBM binding z-score in test [19] is -1.38; in test [20], 1.14.
